Assay outcomes as filed in PubChem BioAssay.
The list is not random: actives were taken first. Their share in the collection is about 10%.
HP1b chromo inh = HP1-beta chromodomain-methylated histone interaction inhibition; AlphaScreen HP1-beta / biotin-H3K9me3 peptide binding; Potency, µM (series often up to 114 µM), for the others: at the top dose activity change, negative = inhibition, hits mostly inhibitors; actives 0.56% (n = 390,000); AID 540317; further: potency means the concentration at half of the fitted maximal effect; nearly all actives have a fitted effect of over 70% in size
Target sequence (P83916 whole entry, looked up): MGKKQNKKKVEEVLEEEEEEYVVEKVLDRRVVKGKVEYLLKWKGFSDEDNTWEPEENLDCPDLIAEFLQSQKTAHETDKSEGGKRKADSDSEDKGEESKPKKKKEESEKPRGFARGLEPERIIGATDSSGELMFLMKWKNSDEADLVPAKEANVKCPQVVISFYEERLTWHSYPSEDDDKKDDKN
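Compound inhibition of the preformed complex between 50 nM HP1-beta and 50 nM biotinylated H3K9me3 peptide was read by AlphaScreen. Buffer was PBS pH 7.4 with 0.01% Tween-20. Incubations ran 30 min at room temperature, with 10 ug/mL donor/acceptor beads.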
G9a inh = G9a (human) methyltransferase inhibition | Q96KQ7 | G9a H3K9 monomethylation, AlphaScreen, 2 h | Potency, µM (highest dose often 102 µM), without a hit: top-dose activity, negative = inhibition, usual class: inhibitors | actives 8.8% (n = 350,000) | AID 504332; further: potency means the concentration at half of the fitted maximal effect; on the % scale 0 is the no-effect control and ±100 the full control effect; nearly all actives have a fitted effect of over 75% in size
Target sequence (Q96KQ7 913-1193 limits assumed): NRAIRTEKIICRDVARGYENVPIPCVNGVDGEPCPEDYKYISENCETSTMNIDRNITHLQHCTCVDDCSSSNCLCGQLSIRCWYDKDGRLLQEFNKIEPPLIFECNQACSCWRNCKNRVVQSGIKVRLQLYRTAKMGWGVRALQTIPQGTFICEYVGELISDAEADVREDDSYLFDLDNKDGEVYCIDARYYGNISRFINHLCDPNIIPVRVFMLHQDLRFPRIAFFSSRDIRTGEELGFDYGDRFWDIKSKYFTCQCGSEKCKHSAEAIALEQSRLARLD
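Chemiluminescent proximity detection of H3K9 monomethylation, read after 10 min bead incubation in the dark. Reaction: 20 nM G9a, 500 nM biotin-H3K9 peptide, 20 uM SAM cofactor, 2 h, room temperature, following 15 min enzyme-compound preincubation.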
Six1-Eya2 blk = blocks human Six1 binding to Eya2. activity change, % (no concentration beside the values). AlphaScreen GST-Six1/His-Eya2 binding, biochemical; active compounds read low. actives 0.56% (n = 360,000). Q15475+O00167; in the data active means activity change below about -65%; inconclusive means mostly about -30% to -63%; further: on the % scale 0 is the no-effect control and ±100 the full control effect
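Compounds are tested against tagged Six1 and Eya2 proteins bridged by glutathione donor and nickel acceptor beads; after a one-hour incubation at 37 °C without light, AlphaScreen emission is recorded.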
BAZ2B inh = inhibitors of human BAZ2B bromodomain. Q9UIF8. AlphaScreen BAZ2B-H3K14Ac peptide displacement. Potency, µM (top dose mostly 114 µM), inactives show top-dose activity change, negative = inhibition, usual class: inhibitors. actives 4.4% (n = 360,000). AID 504333; further: potency means the concentration at half of the fitted maximal effect; on the % scale 0 is the no-effect control and ±100 the full control effect; nearly all actives have a fitted effect of over 60% in size
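Complex of BAZ2B and biotin-H3K14Ac (50 nM apiece) forms over 30 min at RT, then faces library compounds up to 110 uM for another 30 min; AlphaScreen beads added, 20 min dark incubation, luminescence read.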
CtBP-E1A inh = blocks the CtBP interaction with E1A; AlphaScreen GST-E1A/His-CtBP binding, 1536-well; active compounds read low; activity change, % (concentration not given with the values); actives 0.49% (n = 340,000); in the data active means activity change below about -65%; inconclusive means mostly about -30% to -63%; further: on the % scale 0 is the no-effect control and ±100 the full control effect
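Homogeneous bead-based format: GST-tagged E1A captured on glutathione donor beads, His-tagged CtBP on nickel acceptor beads; compounds precede bead addition by 2 h at 37 °C.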
JMJD2A Tudor inh = inhibitors of human JMJD2A Tudor domain; O75164; AlphaScreen JMJD2A-Tudor / H3K4me3 peptide binding; Potency, µM (highest dose often 114 µM), for inactives: at the top dose activity change, negative = inhibition, most hits filed as inhibitors; actives 4.4% (n = 390,000); AID 504339; further: potency means the concentration at half of the fitted maximal effect; on the % scale 0 is the no-effect control and ±100 the full control effect; nearly all actives have a fitted effect of over 50% in size
* = called active by the depositor; ? = inconclusive; . = no result given; ! = not confirmed by another sample; [ ] = remark or other dose. Unless noted, the call rests on the fitted dose curve; in most records, active means well fitted inhibition curve with a large enough effect; inconclusive means small, poorly fitted or top-dose-only effect; inactive means no such curve, though single readings can be large or run the other way.

SMILES	HP1b chromo inh	G9a inh	Six1-Eya2 blk	BAZ2B inh	CtBP-E1A inh	JMJD2A Tudor inh
Cc1ccc(C(C)C)c(OCCCn2c(=O)oc3ccc(C)cc32)c1	135.6%	107.5%[59 µM]	.	42.2%	.	62.9%
C(=N\NC1=Nc2cccc3cccc1c23)/c1ccccn1	-5.5%	-46.1%	?	?	.	?
CC(C)c1ccc(/C=N/Nc2ccc(C(=O)O)cc2)cc1	25.2%	10µM*	-0.3	?	2.5	-25.1%
CC1CCCCN1c1nnc(NC(=O)Nc2ccccc2F)s1 (stereo not given)	33.1%	?	.	-2.6%	.	-29.8%
COc1cccc(/C=C2\N=C(C3CCCCC3)OC2=O)c1OC	216.9%	29.4%	7.2	126.6%	1.8	87.7%
Cc1ccc(-c2n[nH]c(=S)n2/N=C/c2cccn2C)cc1	-30.4%	1.12µM*	-8.5	-34.6%	-6.2	22.4µM*
O=C(N/N=C/c1ccccc1O)C(=O)Nc1ccccn1	53.7%	-4.4%	-88.2*	?	.	?
CCC(C)C(NC(=O)OC(C)(C)C)C(=O)NC1COC2CC(n3ccc(NC(C)=O)nc3=O)OC12 (stereo not given)	25.3%	.	.	.	.	3.4%
CCc1ccc(/C([O-])=C(/C(=S)NCCN2CCOCC2)[n+]2ccccc2)cc1	-1.7%	25.1µM*	1.3	-22.5%	-9.6	-26.1%
S=C(Nc1ccccn1)c1ccccn1	12.6µM*	?	-91.7*	10µM*	-88.8*	5.01µM*
Cc1ccc(C(=O)Nc2nnc(S(=O)(=O)N3CCCCCC3)s2)cc1	?	7.94µM*	5.3	10µM*!	-21.7	25.1µM*!
CC1CCN(C(=O)CNC(=O)CNC(=O)Cc2ccccc2)CC1	35.1%	17.9%	3.1	-2.1%	-1.6	4.8%
O=S(=O)(c1ccc2c(c1)OCCO2)N1CCN(S(=O)(=O)c2ccc(F)c(F)c2F)CC1	.	.	.	.	.	-9.6%
O=c1c2ccccc2cnn1Cc1n[nH]c(=S)n1-c1ccc(F)c(Cl)c1	31.8%	3.16µM*	3.1	-24.9%	11.3	7.94µM*
CCOC(=O)c1c(NC(=O)CSc2nnc(CNc3ccc(OC)cc3)n2C)sc(C)c1C	20µM*	?	-29.4	44.7µM*	-24.7	50.1µM*
O=C(O)CCn1c(CO)nc2ccccc21	-6.6%	3.0%	3.3	56.2µM*	5.1	-11.1%
NC(=O)CSc1nnc(-c2ccc(O)cc2)n1Cc1ccco1	16.7%	7.8%[59 µM]	-87.1*	-2.0%	-89.8*	-5.0%
S=C(c1ccc2c(c1)OCO2)N1CCCCCC1	8.8%	50.1µM*	-2.4	3.3%	-1.7	-14.9%
COc1ccc2nc(-c3ccccc3)cc(OC)c2c1	95.2%	23.0%[59 µM]	2.1	31.2%	5.1	51.4%
O=C(NC(=S)Nc1ccccc1Br)c1ccco1	10.1%	44.7µM*	-4.9	2.6%	-14.1	-13.0%
COc1ccc(N2CCN(CCCNC(=O)C3CCCN(S(=O)(=O)c4c(C)n[nH]c4C)C3)CC2)cc1 (stereo not given)	-1.3%	?	22.0	-14.1%	0.0	-31.5%
CC(C)(C)C1CCC(C(=O)OCC(=O)Nc2ccc3[nH]c(=O)[nH]c3c2)CC1 (stereo not given)	15.6%	44.7µM*	-8.0	-1.7%	-9.9	-2.8%
O=C(NCc1ccccc1)c1ccc(NC2=NC3CS(=O)(=O)CC3S2)cc1 (stereo not given)	33.0%	15.1%	3.5	-13.5%	-1.5	7.7%
CC(c1n[nH]c(=S)n1-c1ccccc1)N1CCCCC1 (stereo not given)	47.3%	17.8µM*	-0.2	-21.0%	6.3	7.08µM*
CCOC(=O)c1c(NC(=O)CSc2nnc(-c3ccc(C)cc3)o2)sc(C(C)=O)c1C	23.3%	-1.0%[59 µM]	2.9	11.3%	-2.1	-3.7%
SMILES	HP1b chromo inh	G9a inh	Six1-Eya2 blk	BAZ2B inh	CtBP-E1A inh	JMJD2A Tudor inh
CC(=O)Nc1ccc2c(CSc3nnc(-c4cccnc4)n3-c3ccc(C)cc3C)cc(=O)oc2c1	20.0%	8.91µM*	-2.7	?	-8.2	-24.5%
Cc1cc(OCC(=O)Nc2cc(-c3nc4ccccc4[nH]3)ccc2C)ccc1Cl	33.6%	13.4%[59 µM]	.	-33.4%	.	-20.9%
Cc1ccc(/C=N/N2CCN(C3c4ccccc4-c4ccccc43)CC2)o1	?	.	-2.8	35.5µM*	.	44.7µM*
C[C@H]1CN(Cc2ccccc2)C(=O)[C@@H]1CC(=O)NCc1ccccc1	48.5%	?	-4.4	-33.3%	5.7	-4.3%
COc1ccc(S(=O)(=O)N2CCC3CC2c2cc(-c4ccc5c(c4)OCO5)ccc23)cc1 (stereo not given)	.	.	1.1	.	1.7	.
COc1c(C)cccc1C(=O)Nc1cccc2ccc(C)nc12	110.0%	88.6%[59 µM]	.	76.1%	.	63.8%
Cc1ccc(S(=O)(=O)N2CCNC(=O)C2)c(C)c1	20.6%	56.2µM*	3.2	-1.7%	-14.3	-6.1%
CCOC(=O)COc1cc(Br)c(/C=N/Nc2ccccc2)cc1OC	27.0%	10µM*	-2.6	-1.3%	-0.9	-24.2%
COc1ccc(-c2cc(C(F)(F)F)nc(NCc3ccccc3)n2)cc1	204.9%	186.6%[59 µM]	.	174.5%	.	115.0%
COc1ccccc1CNC(=O)CCC(=O)N1Cc2cccc(OC)c2Oc2ncccc21	8.7%[57 µM]	-6.1%	-2.0	0.5%	.	-1.6%
C(=N\n1cnnc1)/c1ccc(N2CCOCC2)cc1	40.2%	17.4%[59 µM]	1.6	.	2.0	-9.6%
O=C(NC(=S)Nc1ccccc1N1CCOCC1)c1sc2ccccc2c1Cl	-7.2%	?	-3.6	-6.6%	-10.5	-28.9%
O=C(Nc1cccc(S(=O)(=O)NC2=NCCC2)c1)c1cc(Cl)ccc1[N+](=O)[O-]	15.9%	50.1µM*	3.0	-31.0%	5.4	-11.7%
CCN(CC)S(=O)(=O)c1cccc(NC(=O)COC(=O)c2[nH]c(C)c(C(C)=O)c2C)c1	.	.	-4.7	.	-1.3	.
Cc1ccc(NC(=S)NNc2ccc(C(=O)O)cc2[N+](=O)[O-])cc1C	50.1µM*	.	-29.0	.	-2.9	7.94µM*
CCCOc1ccc(Cc2nn[nH]n2)cc1	43.8%	50.1µM*	4.6	-15.0%	-0.2	-4.1%
